# High-throughput results deposited in PubChem by National Center for Advancing Translational Sciences (NCATS).
# Hits are enriched below; roughly 8.3% of the tested compounds scored in any of these assays.
# LASV entry inh: qHTS for Inhibitors of binding or entry into cells for Lassa Virus; Potency, µM (top dose mostly 37.9 µM), inactives show top-dose activity change, negative = inhibition, hits mostly inhibitors; AID 540256, 2011; Lassa virus pseudotype entry inhibition, cell reporter; 300,000 tested, 1.2% active; calls by dose curve; tested in HEK293 cells; further: potency means the concentration at half of the fitted maximal effect; nearly all actives have a fitted effect of over 50% in size
# HCV inh: qHTS Assay for Inhibitors of Hepatitis C Virus (HCV); Huh7.5.1 HCVcc-Cre infection, luciferase reporter, 44 h; Potency, µM (top dose mostly 41.8 µM), for the others: at the top dose activity change, negative = inhibition, usual class: inhibitors; 340,000 tested, 3.4% active; AID 651820, 2012; further: potency means the concentration at half of the fitted maximal effect
#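 1,000 cells/well; 4 h culture; + compound; + HCVcc-Cre (~0.5 moi); 44 h; luciferase substrate, RT 15 min; read 15 sec.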
# MARV entry inh: qHTS for inhibitors of binding or entry into cells for Marburg Virus; Marburg virus pseudotyped entry inhibition, cell reporter; Potency, µM (series often up to 37.8 µM), for inactives: at the top dose activity change, negative = inhibition, actives largely listed as inhibitors; 300,000 tested, 1.8% active; AID 540276, 2011; calls by dose curve; tested in HEK293 cells; further: potency means the concentration at half of the fitted maximal effect
# FMDV inh: High Throughput Screening for Foot and Mouth Disease Virus Antivirals; FMDV antiviral cell-based qHTS; Potency, µM (highest dose often 57.9 µM), for the others: at the top dose activity change, negative = inhibition, usual class: inhibitors; 410,000 tested, 1.2% active; calls by dose curve; tested in HEK293T cells; further: read-out not given here; potency means the concentration at half of the fitted maximal effect; nearly all actives have a fitted effect of over 45% in size
# FBPA Giardia inh: qHTS Assay for Inhibitors of Fructose-1,6-bisphosphate Aldolase from Giardia Lamblia | AID 2451, 2010 | Potency, µM (series often up to 59.6 µM), for inactives: top-dose activity, negative = inhibition, usual class: inhibitors | purified Giardia FBPA | 290,000 tested, 0.71% active | A8B2U2; further: potency means the concentration at half of the fitted maximal effect; nearly all actives have a fitted effect of over 55% in size
# Target sequence (A8B2U2 whole entry, looked up): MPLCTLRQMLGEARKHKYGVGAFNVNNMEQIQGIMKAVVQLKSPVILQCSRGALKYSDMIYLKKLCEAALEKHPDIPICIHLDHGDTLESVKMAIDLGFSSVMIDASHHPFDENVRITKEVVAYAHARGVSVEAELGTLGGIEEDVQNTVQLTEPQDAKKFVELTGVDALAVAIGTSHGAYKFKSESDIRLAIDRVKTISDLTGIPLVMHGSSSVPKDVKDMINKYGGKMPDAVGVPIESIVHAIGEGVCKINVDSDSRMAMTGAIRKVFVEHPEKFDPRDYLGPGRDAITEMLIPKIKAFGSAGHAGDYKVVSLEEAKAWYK
#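 Giardia FBPA (40 nM reagent) was preincubated 10 min at RT with compound (up to 57.5 uM final), then substrate plus GAPDH/TPI/NAD/arsenate coupling system with diaphorase/resazurin was added; resorufin fluorescence (525/598 nm) was read after 20 min.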
# HCMV inh: qHTS Assay for inhibitors of the human cytomegalovirus (HCMV) | activity change, negative = inhibition, % at 57.5 µM | 410,000 tested, 4.5% active | HFF cells, HCMV-luciferase reporter, 72 h; hits give low values; in the data active means activity change below about -60%; inconclusive means no clear call, values can overlap the other calls; inactive means above about -39%
#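 HFF cells seeded 16 h at 37C, treated with compounds, infected with luciferase-reporter HCMV at MOI 1 PFU/cell; luciferase read at 72 h post infection, normalized to buffer-only and Salinomycin controls.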
# An asterisk follows results filed as active; ? = inconclusive; nt = no result shown; ! = not active in a repeat; [ ] = dose if it differs, or a comment. Unless noted, the call rests on the fitted dose curve; in most records, active means well fitted curve in the direction sought with a large enough effect; inconclusive means small, poorly fitted or top-dose-only effect, or another doubt; inactive means no such curve, though single readings can be large; an effect the other way counts as inactive or inconclusive. On the % scale 0 is the no-effect control and ±100 the full control effect.
SMILES,LASV entry inh,HCV inh,MARV entry inh,FMDV inh,FBPA Giardia inh,HCMV inh
c1ccc(Nc2cccc(Nc3ccccc3)n2)cc1,36%,7.1µM*,1%[46.1 µM],21%,-21%,-24
Cc1cc(N2CCCCC2)n2ncc(-c3ccccc3)c2n1,4.5µM*,10µM*,?,?,-9%,-25
CNC(=O)[C@H]1O[C@@H](n2cnc3c(NCc4cccc(I)c4)nc(Cl)nc32)[C@H](O)[C@@H]1O,nt,-15%,nt,-20%,nt,44
CO[C@H]1COC(=O)C/C=C\[C@@H](C)[C@H](OC)COC(=O)[C@H]2CCCN2C(=O)C/C=C\[C@@H]1C,nt,nt,nt,nt,0%[12.9 µM],nt
COc1cc(Nc2ncc3c(n2)CCN(Cc2ccc(OC(C)C)c(OC)c2)C3)cc(OC)c1,16%[46.1 µM],nt,nt,-15%,nt,27
O=C(N/N=C1/C[C@@H](O)[C@@H](O)[C@@H]2[C@@H]3C(=O)N(Cc4ccc5c(c4)OCO5)C(=O)[C@H]3CC[C@@H]12)OCc1ccccc1,nt,nt,nt,nt,0%[12.9 µM],nt
CCOC(=O)c1c(NC(=O)/C=C/C(=O)O)sc(C)c1-c1ccc(C)c(C)c1,?,-1%,?,32µM*,25%,-27
Clc1ccc(-n2nnnc2-c2cnc3ccccc3c2-c2ccccc2)cc1,-5%,?,-34%,-23%,-9%,-72*
CCc1ccc(NC(=O)c2ccc3c(c2)CCN3S(C)(=O)=O)cc1,nt,nt,nt,-7%,nt,5
COc1ccc(Cl)cc1/C=C1/C(=O)ON=C1C,?,3%,-7%[46.1 µM],32µM*,3%,55
CCn1c2ccccc2c2cc(NC(=O)c3cccc([N+](=O)[O-])c3)ccc21,-15%,2.2µM*,?,6%,5%,28
CCOC(=O)c1cnc(N2CC2)nc1N,?,-8%,10µM*,0%,nt,-68*
Cc1ccc(N(C)S(=O)(=O)c2cc(-c3cnc(C4CC4)o3)ccc2C)cc1,?,3.2µM*,?,?,-3%,-18
O=C(c1ccccc1)c1ccc2nc(-c3ccc(NC(=O)c4ccccc4Br)cc3)[nH]c2c1,-29%,25µM*,14%,-17%,1%,-25
CC(=O)N1CCC2(CC1)CN(c1ccccn1)C2,nt,nt,nt,-1%,-3%,nt
CN(C)CC/C=C1\c2ccccc2COc2ccccc21,?,?,4µM*,-19%,0%,-10
C[C@H](c1ccccc1)N1C[C@@H](COCc2ccccc2)Oc2cc(N3CC[C@H](O)C3)ccc2S1(=O)=O,nt,nt,nt,9%,nt,-76*
CC(C)Cc1nc(SCC(=O)N2CCCCC2)c2c(=O)n(C)c(=O)n(C)c2n1,nt,25µM*,nt,-13%,nt,?
Cc1ccn(-c2ccc([N+](=O)[O-])cc2)n1,-11%,6%,15%,4%,1%,-88*
O=C(Nc1ccc2c(c1)CCC2)C1CCN(c2c3c(nc4ncnn24)CCC3)CC1,?,4.5µM*,?,?,-10%,-101*
O=c1c(-c2cccs2)nc2cnc(N3CCOCC3)nc2n1Cc1cccs1,nt,nt,nt,-22%,6%,nt
COc1ccccc1N1CCN(C(=O)CCc2c(C)nn(-c3ccc(N4CCCC4)nn3)c2C)CC1,-3%[46.1 µM],nt,nt,-26%,nt,11
COc1ccc(S(=O)(=O)Nc2ccc3c(c2)n(C)c(=O)n3C)cc1OC,?,3.2µM*,-5%[46.1 µM],18%,0%,191
Cc1ccc(NC(=O)CN(C)C(=O)c2cccnc2Nc2cccc(C(F)(F)F)c2)cc1,nt,?,nt,-26%,nt,-60*
COC(=O)[C@@H]1CC[C@H](C)[C@@H](c2ccc(C)cc2)N1C(=O)c1ccc(C=NO[C@@H](C)c2cn([C@H](CO)Cc3ccccc3)nn2)cc1,-7%[14.3 µM],nt,5%[14.2 µM],nt,nt,nt
Cc1cc(C)n(C[C@@H]2CC(=O)N(c3cc(Cl)cc(Cl)c3)C2=O)n1,nt,nt,4%,nt,nt,nt
COc1ccc(NC(=S)NC(=O)c2ccccc2)cn1,nt,-2%,nt,41%,?,43
CCCCCC(=O)/C=C/[C@H]1[C@H](O)CC(=O)[C@@H]1C/C=C\CCCC(=O)O,nt,nt,nt,nt,2%,nt
COc1ccc(C2=NS(=O)(=O)N(C)C(C(=O)NCc3ccccc3)=C2)cc1OC,3%[46.1 µM],-19%,9%[46.1 µM],-23%,15%,-80*!
O=C(CCc1ccccc1)NC(=S)Nc1cccc(C(=O)O)c1,3%[46.1 µM],15%,?,-23%,-3%,80
